High-throughput results (PubChem)
A selection: hits, their analogues and other compounds. The true share with any hit is near 2.2%.
Myeloid diff MLP = compounds promoting myeloid differentiation. calls only at 10 µM. actives 1% (n = 360,000). ER-HoxA9 myeloid progenitors, lysozyme-GFP differentiation, flow cytometry;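 active means normalized GFP-positive differentiation at or above the plate's own cutoff, the solvent-only control mean plus 3 SD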;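 further: cells exposed to compound for four days before flow analysis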
CRFR2-BP antag = CRF-BP/CRF-R2 complex antagonism; HEK293 CRF-R2/CRF-BP, CRF-induced calcium fluorescence; AID 588475; actives 0.59% (n = 350,000); inhibition, % at 11.8 µM;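 active means inhibition of the ligand-induced calcium signal above about 50% at the single tested concentration, limit read from the data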
RTF Ca sens inh = cardiac RTF calcium desensitization; P19429+P45379; IANBD-labeled cardiac RTF, Ca2+ fluorescence; inhibition, % at 7.15 µM; actives 0.12% (n = 340,000); AID 493244;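 active means inhibition above the mean inhibition of all tested compounds plus 3 SD, cut at about 17% in these data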;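 further: assay run at fixed EC70 calcium of 1.6 mM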
CRFBP-R2 agonist = CRF-BP/CRF-R2 complex agonism | HEK293 CRF-R2/CRF-BP, calcium dye fluorescence (FLIPR); percent of saturating CRF peptide response | activation, % at 13.2 µM | actives 0.46% (n = 350,000);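 active means activation of at least 50%, plus an integration ratio under a set limit after plate pattern correction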;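 further: plate controls were neutral control wells without compound for no effect and CRF at EC100 for full effect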
RTF Ca sens act = increases calcium sensitivity of human cardiac regulated thin filaments. activation, % at 7.2 µM. P19429+P45379. actives 0.24% (n = 340,000). IANBD-labeled TnC RTF fluorescence at EC20 calcium; 0% EC20 calcium, 100% full calcium;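 active means activation above the mean over all tested compounds plus 3 SD, cut at about 30% in these data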;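 further: rise in fluorescence read as greater calcium sensitivity of cardiac thin filaments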
An asterisk follows results filed as active; i = inactive; nt = no result shown; + = active, no number.

SMILES	Myeloid diff MLP	CRFR2-BP antag	RTF Ca sens inh	CRFBP-R2 agonist	RTF Ca sens act
Cc1ccc(NC(=O)COC(=O)c2cc(=O)c3cc(F)ccc3o2)cc1	i	-3	-7	-2	4
O=c1ccc2cc3c4c(c2o1)CCCN4CCC3	i	-10	-245	20	129*
COC(=O)[C@@]12C[C@@H](CC(=O)NCC3CCCCC3)C(=O)N(Cc3ccco3)C1=CCC(C)(C)C2	i	nt	nt	nt	nt
COc1ccc(NC(=O)c2cc(S(=O)(=O)N3CCc4ccccc43)cn2C)cc1OC	i	19	-3	-2	-2
CCCCN1C[C@H](Cc2ccccc2)[C@@H](CC(=O)Nc2ccc(OC)cc2)C1=O	i	11	nt	-1	nt
COC(=O)C1=C(C)N(c2ccc(OC)cc2)C(C)=C(C(=O)OC)C1c1ccccc1	i	52*	0	-3	-2
CC1C(=O)C(C)C(c2cc(Br)ccc2O)NC1c1cc(Br)ccc1O (stereo not drawn)	i	58*	-2	-1	-3
Cc1ccc(O)c(NC(=O)c2ccc3c(c2)C(=O)N(Cc2cccnc2)C3=O)c1	+	3	-11	1	-1
Cc1ccnc(NC(=O)CCC(=O)N(CC(=O)NCc2ccccc2)Cc2ccccc2)c1	i	19	-3	-1	-3
Cc1ccc(-c2cn3nc(-c4ccccc4)c(-c4ccccc4)nc3n2)cc1	+	-5	nt	13	nt
CC(C)CCn1nnnc1CN1CCN(C(c2ccccc2)c2ccccc2)CC1	+	14	-11	2	-1
COC(=O)C1=C(C)N(c2ccc(OC)cc2)C(C)=C(C(=O)OC)C1c1ccc(OC)cc1	i	29	nt	0	nt
CN(C)c1ccc(/C=C(/C#N)C(=O)Nc2nc3c(s2)CCN(Cc2ccccc2)C3)cc1	+	-88	-61	158*	51*
O=C(O)CC/C(=N/Nc1ncc(C(F)(F)F)cc1Cl)C(=O)O	i	-13	-3	1	2
CCOC(=O)c1cccc(NC(=O)CSc2nncn2-c2ccccn2)c1	i	-1	0	0	0
Cc1nc(Cc2nnc(SCC(=O)N3CCN(c4ccc(O)cc4)CC3)o2)cs1	+	1	-15	0	1
COC(=O)c1ccc2nc(-c3cccc(Cl)c3)c(Cc3ccccc3OC)n2c1	i	nt	nt	nt	nt
Cc1ccc(CNC(=O)COC(=O)CCC(=O)c2cccs2)cc1	i	-1	-4	-2	2
COc1ccc(S(=O)(=O)Cc2ccc(C(=O)NCc3cccs3)o2)cc1	i	11	-3	-3	3
Cc1nnc(SCC(=O)NC2CCCCC2)n1-c1ccccc1	i	-18	nt	2	nt
Cc1ccc(S(=O)(=O)N(CC(=O)Nc2ccccc2C(=O)O)c2cccc(Cl)c2C)cc1	i	50*	-9	2	6
COc1ccc(Cl)cc1NC(=O)CC(=O)Nc1cc(Cl)ccc1OC	i	-1	2	2	-3
CC1CC(C)CN(C(=O)Cc2c(C(=O)O)[nH]c3ccc(Cl)cc23)C1 (stereo not drawn)	i	2	-9	1	4
Cc1ccc2c(c1)S/C(=C/c1ccc[n+](C)c1)N2CCO	+	-7	-3	1	3
COCCNC(=O)c1ccc(CN2CCc3ccccc3C2)cc1	i	10	-8	-2	2
SMILES	Myeloid diff MLP	CRFR2-BP antag	RTF Ca sens inh	CRFBP-R2 agonist	RTF Ca sens act
COc1ccc(-n2nc3c(N4CCC(C(=O)N5CCC(C)CC5)CC4)nnc(C)c3c2C)cc1	+	-2	-45	16	32*
CSc1nsc(/C=C/Nc2ccc(O)cc2C)c1C#N	+	-4	-11	1	6
CCc1nc2ccc(C(=O)Nc3cccc(OCC(=O)N(C)C)c3)cn2c1N(C=O)Cc1ccc(OC)cc1	i	nt	nt	nt	nt
COc1cc(OC)c(OC)cc1/C=C1\Oc2cc(OCC(=O)N3Cc4ccccc4C[C@H]3C(=O)O)ccc2C1=O	i	-28	-66	35	32*
O=C1N[C@H](Cc2ccccc2)COC(=O)[C@@H](Cc2ccc(F)cc2)CC/C=C/C[C@H]1CC(=O)N(CCO)Cc1ccccc1	i	-6	5	1	1
CCNc1nc(NC(C)C)nc(NS(=O)(=O)c2ccc(N)cc2)n1	+	-19	-15	0	-1
COc1ccc(OC)c(CNc2ccc3c(c2)CCC3)c1	+	-15	-14	1	10
CC(=O)Nc1ccc(S(=O)(=O)N2CCN(c3nnnn3-c3ccccc3)CC2)cc1	nt	102*	-5	0	0
Cn1nnnc1Sc1ncnc2scc(-c3ccccc3)c12	nt	15	-7	-3	-12
